The source made the active and inactive calls.
How the values were obtained:
[1] = test system: Human papillomavirus type 1a protein E7 (residues 44-93); test: HPV1a E7 fragment binders on microarrays, primary screen, biochemical, small-molecule microarray, residues 44-93, 635 nm fluorescence (AID 1108); details: small-molecule microarray binding, fluorescence 635 nm; higher = more signal;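 further: E7 fragment applied at 1 µg/mL in TBST for 1 h at 4 C; score combines spot fluorescence with its signal to noise ratio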
[2] = modulators of HCV replicon luciferase signal, primary screen, HCV replication inhibitor project, Huh7 cells, luciferase reporter (AID 1109); details: 48 h, higher = more signal;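 further: huh7 hepatoma cells harbouring a luciferase neomycin HCV replicon reporter; luciferase luminescence as measure of HCV replicon replication; test concentration not given here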
[3] = target: Left-right determination factor 2 (Homo sapiens) (UniProt O00292); test: LEFTY2 binders on small-molecule microarrays, primary screen, biochemical, small-molecule microarray, 635 nm fluorescence scan (AID 1110); details: LEFTY2 binding, higher = more signal
Chain of Left-right determination factor 2 (Homo sapiens) (O00292 whole entry, looked up): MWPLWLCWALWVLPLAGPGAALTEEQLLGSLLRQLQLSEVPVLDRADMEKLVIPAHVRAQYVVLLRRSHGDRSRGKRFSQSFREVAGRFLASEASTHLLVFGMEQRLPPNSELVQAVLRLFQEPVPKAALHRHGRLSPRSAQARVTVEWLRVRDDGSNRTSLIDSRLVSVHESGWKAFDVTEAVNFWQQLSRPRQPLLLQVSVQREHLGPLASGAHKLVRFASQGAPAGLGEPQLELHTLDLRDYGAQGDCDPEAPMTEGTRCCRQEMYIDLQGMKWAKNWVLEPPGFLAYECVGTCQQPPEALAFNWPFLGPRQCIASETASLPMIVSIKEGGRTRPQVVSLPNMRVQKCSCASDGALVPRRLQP

[4] = target: Calmodulin-1 (Homo sapiens) (UniProt P0DP23); test: CALM1 binders on microarrays, EGTA buffer, profiling panel, biochemical, small-molecule microarray, Cy5-labelled CALM1 (AID 1111); details: Cy5-CALM1 binding fluorescence, higher = more signal;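 further: labelled calmodulin applied in Tris saline Tween buffer holding calcium plus EGTA and DTT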
[5] = target: Calmodulin-1 (Homo sapiens) (UniProt P0DP23); test: calcium-bound CALM1 binders on microarrays, profiling panel, artefact control for SMM control-protein annotation, biochemical, small-molecule microarray, Cy5-labelled CALM1, plus calcium (AID 1112); details: Cy5-CALM1 binding fluorescence, higher = more signal;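 further: score merges spot fluorescence with signal to noise from triplicate slides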
[6] = small-molecule microarray binders of probe aWnt5a, primary screen, biochemical, biotinylated probe, 635/667 nm fluorescence (AID 1113); details: higher = more signal;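 further: score merges 667 nm fluorescence intensity with signal-to-noise per printed feature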
[7] = small-molecule microarray binders of probe aShh, primary screen, biochemical, biotinylated probe, 635/667 nm fluorescence (AID 1114); details: higher = more signal;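 further: probe is biotin-labelled aShh protein from a stem cell growth factor screen; measures binding of labelled protein to compounds printed on the slide; score merges feature fluorescence at 667 nm with signal-to-noise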
[8] = small-molecule microarray binders of probe aNog, primary screen, biochemical, biotinylated probe, 635/667 nm fluorescence (AID 1115); details: higher = more signal;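 further: probe is biotinylated aNog protein used at 0.15 µg/mL for 1 h at 4 C; z-score combines 667 nm fluorescence of each spot with its signal to noise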
[9] = target: Torsin-1A-interacting protein 1 (Homo sapiens) (UniProt Q5JTV8); test: LAP1 binders from COS7 cell lysate, primary screen, small-molecule microarray, 635/667 nm fluorescence (AID 1116); details: COS7-hLAP1 lysate binding, 635 nm fluorescence, higher = more signal
Chain of Torsin-1A-interacting protein 1 (Homo sapiens) (Q5JTV8 whole entry, looked up): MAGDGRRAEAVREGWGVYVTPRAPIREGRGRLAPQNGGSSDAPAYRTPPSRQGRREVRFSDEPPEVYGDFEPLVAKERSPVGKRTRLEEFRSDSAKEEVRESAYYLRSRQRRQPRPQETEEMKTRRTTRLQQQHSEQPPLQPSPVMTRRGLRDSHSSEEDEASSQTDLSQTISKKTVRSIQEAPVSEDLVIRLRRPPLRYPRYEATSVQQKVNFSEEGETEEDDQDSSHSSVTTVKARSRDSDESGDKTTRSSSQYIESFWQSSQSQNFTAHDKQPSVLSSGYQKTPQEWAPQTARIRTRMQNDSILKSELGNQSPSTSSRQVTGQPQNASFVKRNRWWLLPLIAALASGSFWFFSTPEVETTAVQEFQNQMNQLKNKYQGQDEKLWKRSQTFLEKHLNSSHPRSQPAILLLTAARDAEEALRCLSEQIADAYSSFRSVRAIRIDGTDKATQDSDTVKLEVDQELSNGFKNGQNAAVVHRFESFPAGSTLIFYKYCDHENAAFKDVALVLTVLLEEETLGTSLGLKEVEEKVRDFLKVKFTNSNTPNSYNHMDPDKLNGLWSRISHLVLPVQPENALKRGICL

[10] = target: Alpha-bungarotoxin (Bungarus multicinctus) (UniProt P60615); test: alpha-bungarotoxin binders on microarray, profiling panel, artefact control for SMM control protein annotation, biochemical, small-molecule microarray, Alexa647 label, 635/667 nm fluorescence (AID 1117); details: alpha-BTX-A647 binding fluorescence, higher = more signal
Chain of Alpha-bungarotoxin (Bungarus multicinctus) (P60615 whole entry, looked up): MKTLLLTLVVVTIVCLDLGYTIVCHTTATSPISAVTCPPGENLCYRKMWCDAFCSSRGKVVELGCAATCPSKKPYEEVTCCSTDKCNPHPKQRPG

Albumin (Bos taurus) = Albumin (Bos taurus) (UniProt P02769); test: bovine serum albumin binders on microarray, profiling panel, artefact control for SMM control protein annotation, biochemical, small-molecule microarray, Alexa647 label, 635/667 nm fluorescence (AID 1118); details: BSA-A647 binding, fluorescence 635 nm, higher = more signal;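 further: score merges 667 nm emission intensity and signal-to-noise per printed compound spot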
Chain of Albumin (Bos taurus) (P02769 whole entry, looked up): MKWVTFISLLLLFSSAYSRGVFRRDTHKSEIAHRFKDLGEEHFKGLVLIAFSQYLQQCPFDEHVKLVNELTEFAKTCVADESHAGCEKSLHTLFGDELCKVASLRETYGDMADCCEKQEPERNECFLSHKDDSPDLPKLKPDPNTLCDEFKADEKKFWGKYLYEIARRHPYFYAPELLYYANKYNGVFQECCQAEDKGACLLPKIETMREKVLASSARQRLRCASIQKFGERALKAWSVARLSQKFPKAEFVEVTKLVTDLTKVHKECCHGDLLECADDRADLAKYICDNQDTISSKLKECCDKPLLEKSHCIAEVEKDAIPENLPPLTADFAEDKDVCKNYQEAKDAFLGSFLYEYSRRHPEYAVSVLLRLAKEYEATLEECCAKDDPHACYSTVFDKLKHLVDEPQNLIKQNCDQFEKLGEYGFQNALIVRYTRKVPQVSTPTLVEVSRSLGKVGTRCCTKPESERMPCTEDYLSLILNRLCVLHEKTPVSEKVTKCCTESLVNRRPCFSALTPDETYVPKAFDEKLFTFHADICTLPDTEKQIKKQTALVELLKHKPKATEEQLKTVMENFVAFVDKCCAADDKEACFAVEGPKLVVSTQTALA

[11] = small-molecule microarray binders of probe aXIP, primary screen, biochemical, NeuroSMM set, 635/667 nm fluorescence (AID 1119); details: higher = more signal, called active from +8 up or from −8 down;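 further: probe is the protein aXip251-270 applied at 1 µg/mL to compound-printed slides; binding of probe to printed compounds measured as 667 nm fluorescence plus signal to noise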
[12] = small-molecule binders of probe aNOTCH3, primary screen, biochemical, small-molecule microarray, 635/667 nm fluorescence (AID 1120); details: higher = more signal;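 further: probe is a biotin-tagged antibody raised against NOTCH3 rather than NOTCH3 protein; score merges spot fluorescence near 667 nm with spot signal to noise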
[13] = small-molecule binders of probe aNOTCH2, primary screen, biochemical, small-molecule microarray, 635/667 nm fluorescence (AID 1121); details: higher = more signal;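 further: score merges feature fluorescence read at 667 nm with its signal to noise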
[14] = target: Carbonic anhydrase 2 (Homo sapiens) (UniProt P00918); test: CAII small-molecule binders, profiling panel, biochemical, small-molecule microarray, Alexa647-labelled CAII (AID 1122); details: CAII-A647 binding fluorescence, higher = more signal
[15] = COS7 lysate on small-molecule microarray, probe aHis, 635 nm (AID 1123); details: COS7 cell lysate, fluorescence, higher = more signal;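 further: z-score combines 667nm fluorescence intensity with signal-to-noise per printed compound spot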
[16] = compound binding in COS7 lysate, probe aLAP1, primary screen, cell lysate, small-molecule microarray (AID 1124); details: probe aLAP1, fluorescence, higher = more signal;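 further: lysate comes from COS7 cells expressing LAP1 and is applied at 0.3 µg/mL; score merges spot fluorescence near 667 nm with signal-to-noise over triplicate slides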
Sam68 (KHDRBS1) = test: Sam68 small-molecule binders, primary screen, biochemical, small-molecule microarray, 635 nm fluorescence (AID 1125); details: small-molecule microarray binding, higher = more signal;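 further: score merges 667 nm channel intensity with signal to noise over triplicate slides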
[17] = test system: Chordin-like protein 2 (CHRDL2); test: CHRDL2 small-molecule binders, primary screen, biochemical, small-molecule microarray, 635 nm fluorescence (AID 1126); details: small-molecule microarray binding, fluorescence 635 nm; higher = more signal;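 further: printed compound slides probed with Chrdl2 protein at 4 µg/mL for 1 h at 4 C; score merges 667 nm emission intensity with signal to noise over three replicate slides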
[18] = target: Concanavalin-A (Canavalia ensiformis) (UniProt P02866); test: ConA small-molecule binders, primary screen, artefact control for SMM control protein annotation, biochemical, small-molecule microarray, Alexa647 label, 635 nm (AID 1127); details: ConA-A647 binding fluorescence, higher = more signal;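 further: z combines 667 nm emission intensity with signal-to-noise across three replicate slides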
Chain of Concanavalin-A (Canavalia ensiformis) (P02866 whole entry, looked up): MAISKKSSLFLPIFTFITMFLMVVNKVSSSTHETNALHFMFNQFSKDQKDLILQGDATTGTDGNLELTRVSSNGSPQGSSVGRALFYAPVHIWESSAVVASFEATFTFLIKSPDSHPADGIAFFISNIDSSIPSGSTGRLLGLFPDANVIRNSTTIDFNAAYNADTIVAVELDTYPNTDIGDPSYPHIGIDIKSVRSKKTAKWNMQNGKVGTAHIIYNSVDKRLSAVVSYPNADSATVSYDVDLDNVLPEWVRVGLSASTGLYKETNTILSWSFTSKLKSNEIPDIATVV

SMILES	composite z-score [1]	z-score [2]	composite z-score [3]	composite z-score [4]	composite z-score [5]	composite z-score [6]	composite z-score [7]	composite z-score [8]	composite z-score [9]	composite z-score [10]	composite z-score (Albumin (Bos taurus))	composite Z-score [11]	composite z-score [12]	composite z-score [13]	composite z-score [14]	composite z-score [15]	composite z-score [16]	composite z-score (Sam68 (KHDRBS1))	composite z-score [17]	composite z-score [18]
CC[C@H]1C2=C3C(CC[C@H]4C(OC)OC[C@](C)([C@@H]34)N(C(=O)OC(C)(C)C)C2)C(CO)C1CO (stereo not given in full)	1.37	-0.996	0.221	2.27	1.38	0.379	-0.349	-0.128	2.23	1.33	1.05	0.067 (inactive)	0.619	0.437	0.486	3.15	0.903	1.29	-0.656	1.16
C=CCN1C(=O)[C@@]2(Cc3ccccc3)N=C(c3ccc(OCCCO)cc3)O[C@H]2c2ccccc21	0.974	-2.44	0.525	0.0185	0.192	-0.0814	0.0469	0.79	2.15	1.66	0.174	1.06 (inactive)	0.0635	0.2	0.622	2.83	0.66	1.29	1.23	1.15
CC1=C([C@H](O)CCc2ccccc2)[C@H](CO)[C@@H]2C(=O)N(Cc3ccccc3)C(=O)[C@@H]2C1	0.0933	-0.266	0.334	0.62	-0.503	-0.0644	-0.289	-0.27	0.421	1.71	0.427	0.39 (inactive)	0.0349	-0.117	0.347	0.307	-0.222	-0.364	-0.0449	1.13
CC(=O)NCCCC[C@@H]1NC(=O)[C@@H]2C[C@H](C(=O)NCCCCCCN(C)C)[C@H](c3ccc(O)cc3)N2C1=O	-0.0336	1.08	0.73	-0.158	-1.14	-0.201	0.0712	1.01	1.84	1.65	-0.853	0.67 (inactive)	-0.0396	0.112	0.57	1.92	-0.234	1.32	1.44	1.21

Reference: PubChem BioAssay
